Source: PubChem BioAssay (NCI)
Compounds without any hit were thinned out: in the full panel of roughly 79,000, 15% have a hit. Unmarked numbers belong to inactive results. The source made the active and inactive calls. Cut-off read from the data, not from the text of the source: active = growth inhibition above about 70%; inactive = the rest. Where a SMILES comes first, the peptide text is derived from it. The star is where a group is joined. Cbz = O=C(OCc1ccccc1)*

Assays:
[1] = NCI Yeast Anticancer Drug Screen. Data for the rad50 strain (AID 155);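 note: 0% = growth of vehicle-only cultures of the same strain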; conditions: S. cerevisiae rad50 strain growth inhibition; at 50.0 µM; hits give high values
In short: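 Genetically altered yeast (DNA repair pathway); compound treatment; growth inhibition vs vehicle ctrl.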

[2] = NCI Yeast Anticancer Drug Screen. Data for the mec2-1 strain (AID 157); conditions: S. cerevisiae mec2-1 strain, at 50.0 µM, hits give high values
In short: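 mec2-1 yeast strain, carrying an alteration in DNA damage repair or cell cycle control, was exposed to compounds; growth inhibition was measured relative to vehicle-treated controls.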

[3] = NCI Yeast Anticancer Drug Screen. Data for the sgs1 mgt1 strain (AID 161);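 note: 0% = growth of cultures given vehicle only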; conditions: S. cerevisiae sgs1 mgt1 strain, at 50.0 µM, hits give high values
In short: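 Growth of a repair-deficient yeast mutant was monitored after compound treatment and expressed as inhibition relative to vehicle-treated cultures.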

[4] = NCI Yeast Anticancer Drug Screen. Data for the cln2 rad14 strain (AID 165);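 note: 0% = growth equal to vehicle treated cultures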; conditions: S. cerevisiae cln2 rad14 strain, at 50.0 µM, hits give high values
In short: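 Yeast carrying cln2 and rad14 alterations (cell cycle control and DNA damage repair) were exposed to compounds. Growth inhibition was measured against vehicle-treated controls.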

[5] = NCI Yeast Anticancer Drug Screen. Data for the bub3 strain (AID 167); conditions: S. cerevisiae bub3 mutant strain, at 50.0 µM, hits give high values
In short: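 Yeast carrying a defined mutation is treated with each compound, and growth is compared with that of vehicle-exposed cells to give inhibition.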

[6] = NCI Yeast Anticancer Drug Screen. Data for the mlh1 rad18 strain (AID 175); conditions: S. cerevisiae mlh1 rad18 strain growth inhibition; at 50.0 µM; hits give high values
In short: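 Growth inhibition of the yeast strain was measured after compound exposure and expressed relative to vehicle-treated controls. The strain carries defined defects in DNA damage repair.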

Structure (SMILES)	growth inhibition [1]	growth inhibition [2] [%]	growth inhibition [3]	growth inhibition [4]	growth inhibition [5] [%]	growth inhibition [6]
CCOC(=O)C(=O)C(=O)NN(C)C1=NCCN1	-11.4%	-2.05	7.45%	-13.6%	6.55	2%
Cc1cc(=O)[nH]c(N/N=C2/CCCCC2C)n1 (stereo not given)	-29.4%	-25	-7.05%	-0.6%	-24.3	-21.8%
BrC1=CCC23CC=C(Br)[C@H]4CC2(COC3)C[C@@H]1O4 (stereo not given in full)	25.2%	-0.55	0.6%	-0.05%	-19.4	-9.75%
C/C(=N/NC(=O)C(N)=O)C(CC(C(=O)Nc1ccccc1C)/C(C)=N\NC(=O)C(N)=O)C(=O)Nc1ccccc1C (stereo not given)	0.75%	-0.6	-8.1%	-12.2%	8.05	-12.6%
CC1CCCN(P(c2ccccc2)N2CCCC(C)C2)C1 (stereo not given)	25%	4.6	16.4%	15.4%	26	13%
O=C1c2ccc3c([nH]c4ccccc43)c2C(=O)N1c1ccccc1	19.7%	-2	21.8%	11.9%	13.3	7.35%
S=C(NCCNC(=S)SCc1c(Cl)c(Cl)c(Cl)c(Cl)c1Cl)SCc1c(Cl)c(Cl)c(Cl)c(Cl)c1Cl	48.1%	14.3	24.6%	-8.85%	-0.7	59.8%
CN(CCO)CCN1c2ccccc2Sc2ccccc21	-12.7%	-26.3	-10.2%	-13.9%	-5.8	-0.65%
CO/N=C1C=C/C(=N\OC)C\1	10.7%	-28.2	0.5%	7.55%	-19.1	0.8%
CC(NC(=O)C(Cc1ccc(O)cc1)NC(=O)C(C)NC(=O)OCc1ccccc1)C(=O)O (stereo not drawn) (Cbz-Ala-Tyr-Ala-OH; configuration not given here)	12.2%	13.3	13.7%	-4.25%	-5.8	16.9%
CC(=O)Nc1ccc(C(=O)N2N=C(C)/C(=C/c3cccc([N+](=O)[O-])c3)C2=O)cc1	-9.8%	-17.6	-47.5%	2.55%	-21.9	-32.2%
COC(=O)Oc1nn(C(=O)OC)c(=O)c2ccccc12 (tested in a mixture with another compound)	-5.85%	3.1	3%	-0.8%	11.3	33.5%
Nc1ccccc1C(F)(F)F	2.45%	5.65	1.2%	4.1%	3.3	8.25%
C=C(C)C#CC1(O)C=C(OC)C(OC)=CC1=O (stereo not given)	-36.4%	-12.7	-10.1%	-61.9%	-13.1	7.35%
CCOC(=O)/C(O)=C/c1nc2ccccc2nc1C	18.8%	5.65	8.9%	-6%	-17.3	14.7%
CC(CCc1ccccc1)NC(=O)c1ccccc1 (stereo not given)	5%	-40.1	-1.45%	11.2%	10.7	-16.6%
CCOC(=O)c1cc2nc3ccccn3c(=O)c2cc1N	-1.15%	-17.5	0.85%	-36.3%	-9.3	-8.45%
Cc1ccc2c(c1)Cc1cc(C)ccc1-2	25.1%	12.4	14.4%	7.65%	31.2	19.4%
CCOC(CN=Cc1ccc2c(c1)Sc1ccccc1O2)OCC	73.1% (active)	46.1	88.2% (active)	55.2%	64.8	89.5% (active)
O=C1CC(=O)c2cccc3cccc1c23	42.8%	22.7	44.4%	7.35%	47.9	27.1%

Structure (SMILES)	growth inhibition [1]	growth inhibition [2] [%]	growth inhibition [3]	growth inhibition [4]	growth inhibition [5] [%]	growth inhibition [6]
COc1ccc(OC)c(NCc2ccccc2)c1	-8.6%	-2.5	-13.9%	-88.5%	-0.4	3.65%
CN(C)c1nc(OC2C(C(O)CO)OC3OC(C)(C)OC32)nc(N(C)C)n1 (stereo not given)	31.1%	-11.7	6.15%	18%	-1.05	-0.65%
O=C1c2cc([N+](=O)[O-])ccc2-c2c(Cl)cc(NC(=O)C(F)(F)F)cc21	-0.5%	-11.3	1.65%	-40%	6.9	-2.55%
CN(C)C(=O)Sc1ccc(N(C)C)cc1	-5.15%	-17.9	-11.3%	-25.2%	15.1	-23.2%
CC(O)COc1ccc(C(C)(C)C)cc1 (stereo not given)	3.25%	-4.2	-2.45%	-13%	10.8	2.6%
c1ccc(-c2ccc(-c3nnc(-c4ccc(-c5ccccc5)cc4)o3)cc2)cc1	-0.95%	-10.4	2.7%	-35.6%	-2.6	-3.1%
Nc1cc(Cl)cc2c1nc(NCCO)c1ccccc12	54.7%	60.3	49.1%	97.9% (active)	51.6	56.5%
FC12CCC(F)(CC1)CC2	-7.85%	20.1	-7.5%	-13.9%	7.6	-2.55%
CN(Cc1ccccc1)C(=O)NC1CCCCC1	2.3%	0.05	4.8%	-22.8%	3.4	2.55%
CC(C)(C)NC(=O)NCc1cccc(Cl)c1	0.25%	-19.6	-4.15%	-36.1%	-3	-3.25%
C/C(CC(=O)Nc1cccc(Cl)c1C)=N\N=C(N)N	-10.2%	-27.6	-15.2%	19.4%	-23	-8.9%
O=C(Nc1ccc(NC(=O)Nc2cc(C(F)(F)F)ccc2Oc2ccc(Cl)c(Cl)c2)cc1)Nc1cc(C(F)(F)F)ccc1Oc1ccc(Cl)c(Cl)c1	-28.2%	-45.4	-13.4%	-23.2%	-35.1	-19.7%
CCOC(=O)C1(Br)C(c2ccccc2)NC(=O)NC1(C)Br (stereo not given)	9.15%	-12.2	0.6%	12.8%	-1.75	-14.6%
Nc1nc(N)c(-c2ccccc2)c(CCC(=O)Nc2ccc(Cl)cc2)n1	-34.8%	3.95	-3.35%	-27.9%	-21.5	7.8%
N#CC1(Cl)CC2CC1C1N=NN(c3ccccc3)C21 (stereo not given)	-24.6%	-15.3	-0.25%	-58%	25.6	0.75%
O=C(O)CSc1n[nH]c(-c2ccco2)n1	-4.05%	4.25	3%	14.1%	11.1	7.7%
CCOc1ccc(N=Nc2ccc3oc(=O)c(C(=O)Nc4ccc(OC)cc4)cc3c2)cc1	11.4%	5.9	-17.7%	-22.1%	0.8	11.6%
O=Cc1ccc(F)cc1[N+](=O)[O-]	1.1%	3.65	-15.8%	1.1%	-2.25	-17.2%
CSc1ccc(OC(=O)Nc2cc(Cl)ccc2C)cc1	4.35%	14.8	25.9%	-0.6%	38	5.75%
O=C(COc1ccc(Cl)cc1)N1N=C(c2ccc(Cl)cc2)CC1(O)c1ccccc1 (stereo not given)	-15.8%	-29.8	-8.9%	0.85%	-18.2	-10.6%
